# Measurements taken from the supplement of paper PMC3334620.
# Whole data set: some 33,000 sequences, median “E-score (-0.5 to 0.5)” near -0.041, cut for the highest 2% near 0.37. Shown is part of a subset that was picked to be rich in the highest values.
# Biological target: T1, Ecm22 (UniProt Q05958)
# T1 sequence: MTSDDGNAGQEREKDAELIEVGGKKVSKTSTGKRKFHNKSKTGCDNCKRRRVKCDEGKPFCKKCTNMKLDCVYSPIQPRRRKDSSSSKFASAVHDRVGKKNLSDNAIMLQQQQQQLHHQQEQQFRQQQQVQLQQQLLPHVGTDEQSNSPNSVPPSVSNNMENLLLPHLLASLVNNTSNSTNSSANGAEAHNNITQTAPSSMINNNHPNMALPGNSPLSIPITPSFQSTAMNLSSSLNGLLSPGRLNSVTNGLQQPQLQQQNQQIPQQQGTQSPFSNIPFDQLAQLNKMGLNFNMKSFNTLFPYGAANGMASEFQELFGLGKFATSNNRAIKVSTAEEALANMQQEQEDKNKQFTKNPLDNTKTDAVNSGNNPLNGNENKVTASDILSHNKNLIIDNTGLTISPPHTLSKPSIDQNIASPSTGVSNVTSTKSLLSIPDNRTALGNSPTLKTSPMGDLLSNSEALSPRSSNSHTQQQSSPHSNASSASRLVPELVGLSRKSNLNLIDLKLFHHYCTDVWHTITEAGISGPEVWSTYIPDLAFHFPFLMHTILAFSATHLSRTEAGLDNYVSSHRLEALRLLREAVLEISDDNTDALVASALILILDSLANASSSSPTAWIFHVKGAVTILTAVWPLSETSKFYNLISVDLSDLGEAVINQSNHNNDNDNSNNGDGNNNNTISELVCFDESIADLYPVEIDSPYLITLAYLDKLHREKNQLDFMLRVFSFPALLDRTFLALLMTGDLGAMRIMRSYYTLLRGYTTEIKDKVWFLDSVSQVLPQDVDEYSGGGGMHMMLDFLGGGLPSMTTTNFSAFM
# Assay: PBM E-score (8-mer binding enrichment) (E-score (-0.5 to 0.5)); higher = stronger / more preferred TF binding
# Conditions: protein concentration: 200 nM; construct: GST-full length
# Experimental: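 Universal 'all 10-mer' protein binding microarrays (Agilent AMADID 015681) probed with GST-tagged S. cerevisiae TFs (full-length or DBD) made by in vitro transcription/translation (PURExpress), about 100-200 nM. Bound TF was detected with fluorescent anti-GST. Each ungapped 8-mer (which stands for itself and its reverse complement) is scored by the PBM enrichment score (E-score), a modified Wilcoxon-Mann-Whitney statistic from -0.5 to +0.5, computed with the Universal PBM Analysis Suite. Scale: above 0.35 generally sequence-specific binding.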
row,Sequence,PBM E-score
1,AATTGCTA,-0.0544
2,TAAGAAGA,0.0914
3,AGTTCCGA,0.226
4,CAGGTACG,0.423
5,ACGAACCA,0.391
6,AGGTACGC,0.217
7,CAACGAAC,0.272
8,ACAGATCT,-0.159
9,GGCTGAAC,-0.0835
10,ATCTCGGC,0.0673
11,CAGTTCCG,0.14
12,GCACGGAA,-0.094
13,GACACCCA,-0.171
14,CGATAGCG,0.128
15,CAGTACGC,0.06
16,ACCCCCCT,-0.25
17,ACGAGCCG,0.389
18,ATTCGTTG,0.277
19,GCACGTAC,0.168
20,AGCCCAGG,-0.341
21,ATGCAAGG,-0.193
22,AACCCAGC,-0.207

row,Sequence,PBM E-score
1,CCACGACA,-0.0411
2,GGATGGTA,-0.0324
3,CTGCAGGA,-0.245
4,GAAACGAA,0.414
5,ATCGTATA,0.488
6,AATACGTG,0.15
7,ACACGATC,0.0695
8,CGTTGAGC,0.0667
9,ATAGGTTC,0.00586
10,CGCCGTAC,0.408
11,GCAGGCCA,-0.00078
12,CCGTATGA,0.396
13,CTCGTTAA,0.437
14,CTTTTGCC,-0.0531
15,ACGAACCC,0.28
16,CACGGCGA,0.0797
17,AACCGAGC,0.355
18,CATTCCTC,0.0616
19,ACGTATCG,0.192
20,AGTATAAA,0.241
21,TTCAAGAA,0.0932
22,GTTCGTTA,0.356

row,Sequence,PBM E-score
1,CTCTACGC,0.00503
2,TAATCGTA,0.418
3,AGGCCGTA,0.384
4,CCGCATAA,0.119
5,AAAATCAC,-0.0192
6,AGCGTTTG,0.031
7,AAACGACA,0.467
8,AACGATTC,0.377
9,ACGTTTAA,0.365
10,CGAACGAA,0.393
11,ACTAAACC,-0.00061
12,CCGAGCTA,0.101
13,CCTCGCTC,0.372
14,GCGTTCCA,0.141
15,GCAAACAA,0.0626
16,ACAAACGA,0.445
17,ACTATCCT,-0.133
18,CACGTTTA,0.256
19,GCGTTTAA,0.28
20,GGTTAAAC,0.116
21,AGTCTTTG,-0.0796
22,ACCGACGG,0.196

row,Sequence,PBM E-score
1,CCTACCTC,-0.0998
2,AGCGTACA,0.179
3,CACGACCA,0.0103
4,AGGTTAGA,-0.186
5,TCTCGTAA,0.438
6,AGAACCCA,-0.131
7,GTTTACAA,0.19
8,CACGACGG,0.167
9,CAGAACGC,-0.0854
10,CAGGCGCA,-0.24
11,AAACGAGA,0.463
12,AGTATATG,-0.0215
13,CGTACCGA,0.447
14,AATTCAGA,-0.0476
15,CTTCGTCC,-0.243
16,CAGGGTAG,-0.148
17,CCATGAGA,-0.118
18,AGAGGAAG,-0.167
19,ACGTCGCG,0.162
20,ACAAACGG,0.226
